# Measured values taken from PubChem BioAssay (Tox21).
# Values without a mark were called inactive. Activity calls are given as the source filed them. Calls come from the whole dose curve; as a rule, active = well fitted activation curve with a large enough effect in the repeat runs; inconclusive = weak or mixed curves; inactive = flat fitted curve, though single readings scatter.
# Test: A CellTox Green Cytotoxicity Assay to monitor cytotoxicity in HEK293 cells - 0 hour (AID 1224869); note: nearly all actives have a fitted effect of over 50% in size
# Conditions: CellTox Green fluorescence; series mostly up to 76.8 µM; cytotoxicity: at the top concentration
# Description: National Center for Advancing Translational Sciences [NCATS]
# NIH Chemical Genomics Center [NCGC]
# U.S. Environmental Protection Agency [EPA]
# National Institutes of Environmental Health Sciences [NIEHS]
# National Toxicology Program [NTP]
# Cell-based models are critical for drug discovery. Determining the natural cytotoxic effects resulting from test compounds is an essential research activity. A CellTox Green Cytotoxicity Assay to monitor cytotoxicity in real time of continues cell culture during 40 hours of the compound treatment was used to screen Tox21 10K library compounds in Hek293 cells. CellTox Green Cytotoxicity Assay is a nonlytic, homogeneous, biofluorescent method to measure cytotoxicity in cell culture after experimental manipulation. The assay system uses a proprietary asymmetric cyanine dye that is excluded from viable cells but preferentially stains the dead cell's DNA. […] Viable cells produce no appreciable increases in fluorescence. Therefore, the fluorescence signal produced by the binding interaction with dead cell DNA is proportional to cytotoxicity.
# The mixture of Hek293 cell suspension and reagents were dispensed at 600cells/6 ul/well in 1536-well tissue culture treated black solid bottom plates using a Multidrop dispenser. After the assay plates were incubated at a 37 C/5% CO2 incubator for 5 hours, 23 nL of compounds dissolved in DMSO, positive and negative controls was transferred to the assay plate by a pintool work station. The plates were incubated at 37 C for 40 hours. The fluorescence intensity were measured at 0h, 8h, 16h, 24h, 32h and 40h time points using ViewLux plate reader during compound treatment.
# % is set by controls: 0 for no effect and ±100 for the full control effect; potency is the fitted concentration of half-maximal effect.
Compound,cytotoxicity,Potency
OCCCCCCO,-3.33%,–
O=C(O)c1ccccc1S,-4.44% [at 35.3 µM],–
COc1ccc(COC=O)cc1,1.78%,–
CCCCCCOC(=O)CC(CC(=O)OCCCCCC)(OC(=O)CCC)C(=O)OCCCCCC,-6.4%,–
CCC(=O)/C=C/c1ccc(OC)cc1,-2.43%,–
CCCCCCOC(=O)c1ccccc1O,7.95%,–
CCN1CCCC(OC(=O)C(c2ccccc2)c2ccccc2)C1 (stereo not given),-8.02% [at 35.3 µM],–
CC(C)=CCC/C(C)=C/C(=O)O,-6.85%,–
COC(=O)CCCCCCCCC(=O)OC,1.19%,–
COc1nc(C)nc(N)n1,0.156%,–
CNc1ncnc2nc[nH]c12,-8.3%,–
NC(=O)Nc1nc2ccccc2[nH]1,14.5%,–
CCCCCCCCC=O,-0.428%,–
O=C(CCOCCOCCOCCOCCC(=O)Nc1c(I)cc(I)c(C(=O)O)c1I)Nc1c(I)cc(I)c(C(=O)O)c1I,1.56% [at 35.3 µM],–
CSc1ccc(C=O)cc1,-2.43%,–
Nc1ccn(C2CO[C@H](CO)O2)c(=O)n1 (stereo not given in full),–,16.9 µM (active)
COc1cc(C(=O)N2CCOCC2)cc(OC)c1OC,-0.944% [at 35.3 µM],–
Cc1ncc(CSSCc2cnc(C)c(O)c2CO)c(CO)c1O,-3.04% [at 35.3 µM],–
CCCCNc1ccccc1,-7.57%,–
CCCCCCCCCCCCCCCCCCOCC(O)CO (stereo not given),-9.15% [at 35.3 µM],–

Compound,cytotoxicity,Potency
Nc1ncnc2c1ncn2Cc1c(F)cccc1Cl,0.877% [at 35.3 µM],–
c1ccc2cnncc2c1,-4.21%,–
N#CCN(CC#N)CCN(CC#N)CC#N,-0.226%,–
CC(CCO)CCCC(C)(C)O (stereo not given),3.77%,–
NC(=O)CCCCC1CCSS1 (stereo not given),-14.2% [at 35.3 µM],–
Cc1ccccc1Br,-0.249%,–
CC(=O)CCc1ccc(O)cc1,-1.19%,–
CC1=CC(C)C(C=O)C(C)C1 (stereo not given),5.29%,–
CC/C=C\C#N,-3.95%,–
NC(=O)c1ncn([C@@H]2O[C@H](CO)[C@@H](O)[C@H]2O)c1N,-15.9% [at 35.3 µM],–
CC(C=O)Cc1ccc(C(C)C)cc1 (stereo not given),1.08%,–
CC(C)c1cccc(O)c1,1.35%,–
COc1cc(C)cc(O)c1,0.0697%,–
C=CC(=O)N1CCOCC1,0.726%,–
C1COCCO1,2.26%,–
NC(=O)c1c(Cl)cccc1Cl,-4.05%,–
OCCN1C[C@H](O)[C@@H](O)[C@H](O)[C@H]1CO,-3.58% [at 35.3 µM],–
COC[C@H](c1ccc(C(F)(F)F)cc1)N1CCN(C2(C)CCN(C(=O)c3c(C)ncnc3C)CC2)C[C@H]1C,0.693% [at 35.3 µM],–
CCCCc1ccc2cccc(S(=O)(=O)O)c2c1,-7.05%,–
CCC(=O)Nc1cccc(N)c1,3.23%,–
